Source: PubChem BioAssay (EPA / NIEHS)
Calls of active or inactive are those of the source. The calls were made as follows: active = hit-call score of the fitted dose curve at least 0.9, where 1 is the maximum; inactive = score below 0.9.

Tests used:
Conditions in all cases: mRNA level, 48 h; actives raise or lower the signal
[1] = read-out: Early growth response protein 1 (EGR1) transcription factor, EGR1 (gene 1958); test: LTEA_HepaRG_EGR1: Life Technologies and Expression Analysis (LTEA) Assay for Early growth response protein 1 (EGR1) transcription factor using HepaRG (AID 2283490)
Summary of the method: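 HepaRG, 48 h exposure, 8-pt half-log series from 100 uM, 0.5% DMSO vehicle; EGR1 transcript by TaqMan qRT-PCR (Fluidigm array), housekeeping-normalized; bidirectional fit relative to DMSO baseline.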

[2] = read-out: Ezrin (EZR), EZR (gene 7430); test: LTEA_HepaRG_EZR: Life Technologies and Expression Analysis (LTEA) Assay for Ezrin (EZR) using HepaRG (AID 2283491)
Summary of the method: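 Gain or loss of EZR mRNA is scored relative to 0.5% DMSO in human HepaRG cultures treated 48 h with test chemicals in duplicate, eight half-log concentrations from 100 uM.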

[3] = read-out: Cytochrome P450 3A7 (Homo sapiens) (UniProt P24462); test: LTEA_HepaRG_CYP3A7: Life Technologies and Expression Analysis (LTEA) Assay for CYP3A7 using HepaRG (AID 2283492)
Summary of the method: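 CYP3A7 transcript levels were read by TaqMan qRT-PCR on Fluidigm arrays after 48 h chemical exposure of human HepaRG cells, with housekeeping-gene normalisation. Eight half-log concentrations up to 100 uM in 0.5% DMSO were tested in duplicate.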

CYP3A5 (gene 1577) = test: LTEA_HepaRG_CYP3A5: Life Technologies and Expression Analysis (LTEA) Assay for CYP3A5 using HepaRG (AID 2283493)
Summary of the method: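 mRNA levels were quantified by qRT-PCR on Fluidigm arrays and normalized to three housekeeping genes. Differentiated HepaRG cells received 48 h exposure (top 100 uM, half-log steps, 0.5% DMSO vehicle, duplicate); bidirectional fitting versus DMSO.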

[4] = read-out: Fatty Acid-Binding Protein 1 (FABP1), FABP1 (gene 2168); test: LTEA_HepaRG_FABP1: Life Technologies and Expression Analysis (LTEA) Assay for Fatty Acid-Binding Protein 1 (FABP1) using HepaRG (AID 2283494)
Summary of the method: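 qRT-PCR readout of FABP1 transcript (normalized to three housekeeping genes) after 48 h chemical exposure of HepaRG cells; eight concentrations, half-log steps, max 100 uM, 0.5% DMSO vehicle; gain or loss fitted relative to DMSO baseline.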

[5] = read-out: Cytochrome P450 4A22 (Homo sapiens) (UniProt Q5TCH4); test: LTEA_HepaRG_CYP4A22: Life Technologies and Expression Analysis (LTEA) Assay for Cytochrome P450 4A22 (CYP4A22) using HepaRG (AID 2283495)
Summary of the method: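 HepaRG, 48 h post-plating -> serum-free induction medium; dosed 48 h, duplicate, 8 conc. (100 uM top, half-log), 0.5% DMSO. Readout: CYP4A22 mRNA by qRT-PCR, ACTB/GAPDH/POLR2A normalization; gain/loss fit relative to DMSO.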

[6] = read-out: Cytochrome P450 7A1 (Homo sapiens) (UniProt P22680); test: LTEA_HepaRG_CYP7A1: Life Technologies and Expression Analysis (LTEA) Assay for Cytochrome P450 7A1 (CYP7A1) using HepaRG (AID 2283496)
Summary of the method: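 HepaRG, 48 h exposure, 8-pt half-log series from 100 uM, 0.5% DMSO vehicle, duplicates. Readout: TaqMan qRT-PCR mRNA vs three housekeeping genes; bidirectional curve fit against DMSO baseline.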

[7] = read-out: Glutathione S-Transferase (GSTA2), GSTA2 (gene 2939); test: LTEA_HepaRG_GSTA2: Life Technologies and Expression Analysis (LTEA) Assay for Glutathione S-Transferase (GSTA2) using HepaRG (AID 2283497)
Summary of the method: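 qRT-PCR readout of GSTA2 transcript, normalized to three housekeeping genes, fitted bidirectionally against 0.5% DMSO baseline. Differentiated HepaRG cells received compound for 48 h at 8 concentrations (top 100 uM, half-log steps).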

[8] = read-out: Glutamate-cysteine ligase catalytic (GCLC), GCLC (gene 2729); test: LTEA_HepaRG_GCLC: Life Technologies and Expression Analysis (LTEA) Assay for Glutamate-cysteine ligase catalytic (GCLC) using HepaRG (AID 2283498)
Summary of the method: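 HepaRG, 48 h exposure, 8-pt half-log series from 100 uM, 0.5% DMSO vehicle; TaqMan qRT-PCR for GCLC mRNA, housekeeping-normalized; bidirectional curve fit vs DMSO baseline.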

[9] = read-out: growth arrest and DNA damage 45 (GADD45G), GADD45G (gene 10912); test: LTEA_HepaRG_GADD45G: Life Technologies and Expression Analysis (LTEA) Assay for growth arrest and DNA damage 45 (GADD45G) using HepaRG (AID 2283499)
Summary of the method: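 HepaRG, 48 h exposure, top 100 uM, half-log 8-point series, 0.5% DMSO vehicle, duplicates. Readout: GADD45G transcript by qRT-PCR (Fluidigm array), housekeeping-normalised (ACTB/GAPDH/POLR2A). Bidirectional curve fit vs DMSO baseline.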

Sequence of Cytochrome P450 3A7 (Homo sapiens) (P24462 whole entry, looked up): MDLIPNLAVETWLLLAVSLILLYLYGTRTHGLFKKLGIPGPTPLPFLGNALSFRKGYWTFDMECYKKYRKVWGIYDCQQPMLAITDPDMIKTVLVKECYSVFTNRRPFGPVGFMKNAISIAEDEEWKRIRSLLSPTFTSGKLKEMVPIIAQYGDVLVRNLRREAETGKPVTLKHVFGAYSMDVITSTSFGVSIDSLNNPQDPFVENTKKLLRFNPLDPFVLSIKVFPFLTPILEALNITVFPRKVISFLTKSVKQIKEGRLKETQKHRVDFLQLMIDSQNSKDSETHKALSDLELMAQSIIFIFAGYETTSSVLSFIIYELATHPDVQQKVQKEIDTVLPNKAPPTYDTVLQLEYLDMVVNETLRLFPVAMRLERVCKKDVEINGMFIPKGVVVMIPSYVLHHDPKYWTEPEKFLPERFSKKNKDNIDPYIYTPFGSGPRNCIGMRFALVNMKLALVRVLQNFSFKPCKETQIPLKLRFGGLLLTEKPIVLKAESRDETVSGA

O=P(O)(O)CCCl
outcome [1]: inactive | outcome [2]: inactive | outcome [3]: inactive | outcome (CYP3A5 (gene 1577)): inactive | outcome [4]: inactive | outcome [5]: inactive | outcome [6]: inactive | outcome [7]: inactive | outcome [8]: inactive | outcome [9]: inactive

CCOc1cc(C(C)(C)C)ccc1C1COC(c2c(F)cccc2F)=N1 (stereo unspecified)
outcome [1]: inactive | outcome [3]: inactive | outcome (CYP3A5 (gene 1577)): inactive | AC50 [4]: 6.69 µM (active) | AC50 [5]: 33 µM (active) | AC50 [6]: 26.9 µM (active) | outcome [7]: inactive | outcome [8]: inactive | outcome [9]: inactive

O=C(O)c1c(Cl)ccc2cc(Cl)cnc12
outcome [1]: inactive | outcome [3]: inactive | outcome (CYP3A5 (gene 1577)): inactive | outcome [4]: inactive | outcome [5]: inactive | outcome [6]: inactive | outcome [7]: inactive | outcome [8]: inactive | outcome [9]: inactive

Cc1nc(N(C)C)nc(OC(=O)N(C)C)c1C
outcome [1]: inactive | AC50 [3]: 19.9 µM (active) | outcome (CYP3A5 (gene 1577)): inactive | outcome [4]: inactive | outcome [5]: inactive | outcome [7]: inactive | outcome [8]: inactive | outcome [9]: inactive

Cn1c(-c2ccccc2)cc(-c2ccccc2)[n+]1C
outcome [1]: inactive | AC50 [3]: 44.1 µM (active) | AC50 (CYP3A5 (gene 1577)): 79 µM (active) | AC50 [4]: 21.9 µM (active) | AC50 [5]: 24 µM (active) | AC50 [6]: 57.2 µM (active) | AC50 [7]: 65.9 µM (active) | AC50 [8]: 82.3 µM (active) | AC50 [9]: 50 µM (active)

Cc1ccc(N=CN(C)C=Nc2ccc(C)cc2C)c(C)c1
outcome [1]: inactive | outcome [3]: inactive | outcome (CYP3A5 (gene 1577)): inactive | outcome [4]: inactive | outcome [5]: inactive | outcome [7]: inactive | outcome [8]: inactive | outcome [9]: inactive

Nc1c(Cl)c(Cl)nc(C(=O)O)c1Cl
outcome [1]: inactive | outcome [3]: inactive | outcome (CYP3A5 (gene 1577)): inactive | outcome [4]: inactive | outcome [5]: inactive | outcome [6]: inactive | outcome [7]: inactive | outcome [8]: inactive | outcome [9]: inactive

COc1cc(OC)nc(NC(=O)NS(=O)(=O)c2ncccc2OCC(F)(F)F)n1
outcome [1]: inactive | outcome [3]: inactive | outcome (CYP3A5 (gene 1577)): inactive | outcome [4]: inactive | AC50 [5]: 0.628 µM (active) | outcome [7]: inactive | outcome [8]: inactive | AC50 [9]: 0.19 µM (active)

OC(c1ccc(Cl)cc1)(c1ccc(Cl)cc1)C(Cl)(Cl)Cl
outcome [1]: inactive | AC50 [3]: 83.5 µM (active) | AC50 (CYP3A5 (gene 1577)): 50 µM (active) | AC50 [4]: 63.2 µM (active) | outcome [5]: inactive | AC50 [6]: 75.9 µM (active) | AC50 [7]: 77.3 µM (active) | outcome [8]: inactive | AC50 [9]: 87.7 µM (active)

COC(=O)N(C(=O)N1CO[C@@]2(C(=O)OC)Cc3cc(Cl)ccc3C2=N1)c1ccc(OC(F)(F)F)cc1
outcome [1]: inactive | AC50 [3]: 73.1 µM (active) | outcome (CYP3A5 (gene 1577)): inactive | AC50 [4]: 40 µM (active) | AC50 [5]: 28.9 µM (active) | AC50 [7]: 51.3 µM (active) | outcome [8]: inactive | outcome [9]: inactive

CCCCOCN(C(=O)CCl)c1c(CC)cccc1CC
outcome [1]: inactive | outcome [3]: inactive | outcome (CYP3A5 (gene 1577)): inactive | outcome [4]: inactive | outcome [5]: inactive | outcome [6]: inactive | outcome [7]: inactive | outcome [8]: inactive | outcome [9]: inactive

COP(=O)(OC)O/C(C)=C/C(=O)N(C)C
outcome [1]: inactive | outcome [3]: inactive | outcome (CYP3A5 (gene 1577)): inactive | outcome [4]: inactive | outcome [5]: inactive | outcome [7]: inactive | outcome [8]: inactive | outcome [9]: inactive

CC(C)N1C(=O)c2ccccc2NS1(=O)=O
outcome [1]: inactive | outcome [3]: inactive | outcome (CYP3A5 (gene 1577)): inactive | outcome [4]: inactive | outcome [5]: inactive | outcome [7]: inactive | outcome [8]: inactive | outcome [9]: inactive

COC(=O)NC(=S)Nc1ccccc1NC(=S)NC(=O)OC
outcome [1]: inactive | AC50 [3]: 4.46 µM (active) | outcome (CYP3A5 (gene 1577)): inactive | outcome [4]: inactive | outcome [5]: inactive | outcome [6]: inactive | outcome [7]: inactive | outcome [8]: inactive | outcome [9]: inactive

CCCCC(O)(Cn1cncn1)c1ccc(Cl)cc1Cl (stereo unspecified)
AC50 [1]: 69.2 µM (active) | AC50 [3]: 89.4 µM (active) | outcome (CYP3A5 (gene 1577)): inactive | AC50 [4]: 79.6 µM (active) | AC50 [5]: 67.8 µM (active) | AC50 [7]: 73.2 µM (active) | outcome [8]: inactive | AC50 [9]: 15.8 µM (active)

Nc1cnn(-c2ccccc2)c(=O)c1Cl
outcome [1]: inactive | outcome [3]: inactive | outcome (CYP3A5 (gene 1577)): inactive | outcome [4]: inactive | outcome [5]: inactive | outcome [6]: inactive | outcome [7]: inactive | outcome [8]: inactive | outcome [9]: inactive

COc1cc(Cl)c(OC)cc1Cl
outcome [1]: inactive | AC50 [3]: 8.31 µM (active) | outcome (CYP3A5 (gene 1577)): inactive | outcome [4]: inactive | outcome [5]: inactive | outcome [6]: inactive | outcome [7]: inactive | outcome [8]: inactive | outcome [9]: inactive

COC(=O)c1c(C(F)F)nc(C(F)(F)F)c(C2=NCCS2)c1CC(C)C
outcome [1]: inactive | AC50 [3]: 50 µM (active) | outcome (CYP3A5 (gene 1577)): inactive | outcome [4]: inactive | outcome [5]: inactive | outcome [6]: inactive | outcome [7]: inactive | outcome [8]: inactive | outcome [9]: inactive
